This is a sample that favours compounds with a hit; in the whole collection about 3.5% have one here.
FBW7 act: FBW7 E3 ligase activators, primary screen, biochemical, AlphaScreen, human. F-box/WD repeat-containing protein 7 (Homo sapiens), Q969H0. normalized activity (activation), % at 26.1 µM. AlphaScreen FBW7–phospho-cyclin E peptide binding, activator screen. AID 1259310, 2017. actives 0.13% (n = 650,000); in the data active = normalized activity above about 1.9%;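 also: purified mutant Fbw7 with reduced substrate affinity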
GPR151 activ: activators of human GPR151, primary screen, cell-based, PathHunter beta-arrestin, luminescence; PathHunter beta-arrestin GPR151 cells; activation, % at 11.2 µM; actives 1% (n = 650,000); in the data active = activation above about 4.9%
TEAD-YAP inh: TEAD-YAP interaction inhibition, primary screen, TEAD-YAP interaction inhibitor project, luminescence, HEK-TIYL cells; TEAD-Gal4/YAP UAS-luciferase luminescence; inhibition, % at 9.12 µM; actives 1.4% (n = 640,000); in the data active = inhibition above about 32%
MITF inh: MITF inhibitors, primary screen, biochemical, AlphaScreen, human; AlphaScreen MITF homodimerization, bead proximity signal; Microphthalmia-associated transcription factor (Homo sapiens), O75030; actives 0.91% (n = 650,000); inhibition, % at 2.6 µM; in the data active = inhibition above about 50%
Target sequence (O75030 whole entry, looked up): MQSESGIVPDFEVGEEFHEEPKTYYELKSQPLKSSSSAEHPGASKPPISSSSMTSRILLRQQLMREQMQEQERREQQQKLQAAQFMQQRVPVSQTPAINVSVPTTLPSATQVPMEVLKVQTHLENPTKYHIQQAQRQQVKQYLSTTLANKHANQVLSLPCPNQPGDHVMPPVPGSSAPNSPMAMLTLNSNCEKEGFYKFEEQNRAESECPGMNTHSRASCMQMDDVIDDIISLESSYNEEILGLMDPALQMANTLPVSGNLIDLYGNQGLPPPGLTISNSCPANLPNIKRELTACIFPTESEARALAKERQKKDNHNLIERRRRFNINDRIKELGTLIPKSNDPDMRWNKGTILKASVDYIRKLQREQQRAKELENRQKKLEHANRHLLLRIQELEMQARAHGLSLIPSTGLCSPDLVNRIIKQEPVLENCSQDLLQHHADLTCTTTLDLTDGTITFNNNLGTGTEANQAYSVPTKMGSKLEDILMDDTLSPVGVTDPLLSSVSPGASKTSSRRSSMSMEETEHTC
MITF inh conf: MITF inhibitors, retest of hits, confirmation, biochemical, AlphaScreen, triplicate | AlphaScreen MITF homodimerization, biotin/His-MITF beads | actives 16% (n = 4,700) | inhibition, % at 2.6 µM | shares compounds with MITF inh;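 active = inhibition above a cutoff derived from the DMSO control wells, cut at about 28% in these data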;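 also: inhibitors lower the bead chemiluminescence by keeping MITF from dimerizing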
AS interf DR: AlphaScreen optical interference compounds, dose response, counter-screen, biochemical, HTS | shares compounds with MITF inh | AlphaScreen optical interference counterscreen, cell-free | IC50, µM | actives 6% (n = 480); call rule not given here
AS interf ctr: AlphaScreen optical interference compounds, counter-screen for MITF inhibitor project, biochemical, triplicate. shares compounds with MITF inh. LysRS AlphaScreen counterscreen, signal interference. inhibition, % at 2.6 µM. actives 7.6% (n = 4,700);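 active = inhibition above a cutoff derived from the DMSO control wells, cut at about 30% in these data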
Of the large screens only hits and unclear results are named; the others gave an inactive call (follow-up assays come after a bar, where shown).

CCOc1cc(CN2CCN(C(CC)CC)CC2)ccc1OC	MITF inh 77.7 | MITF inh conf inactive | AS interf ctr inactive
O=[N+]([O-])c1ccc(N2CCN(Cc3cc(F)ccc3F)CC2)cc1	MITF inh 57.6 | MITF inh conf inactive | AS interf ctr inactive
Fc1cccc(CN2CCN(Cc3ccc(Cl)cc3)CC2)c1	MITF inh 70.0 | MITF inh conf inactive | AS interf ctr inactive
CCC(CC)N1CCN(Cc2ccc(OC)c(OC)c2)CC1	MITF inh 69.0 | MITF inh conf inactive | AS interf ctr inactive
COc1ccc(OCC(=O)Nc2ccc([N+](=O)[O-])cc2C(=O)c2ccccc2)cc1	none
Cc1cccc(-n2c(C)nc3ccccc3c2=O)c1	none
CC(C)N1CCN(Cc2cccc(F)c2)CC1	MITF inh 61.5 | MITF inh conf inactive | AS interf ctr inactive
Cc1cccc(OCC(=O)N2CCN(Cc3ccc(Br)cc3)CC2)c1	MITF inh 70.3 | MITF inh conf inactive | AS interf ctr inactive
COc1ccc(C(=O)Nc2ccc(Br)cc2C(=O)c2ccccc2Cl)c(OC)c1	none
O=[N+]([O-])c1cc2c(cc1CN1CC=C(c3ccc(F)cc3)CC1)OCO2	none
Cc1cccc(OCC(=O)N2CCN(Cc3ccccc3Cl)CC2)c1	MITF inh 66.4 | MITF inh conf inactive | AS interf ctr inactive
O=[N+]([O-])c1ccccc1CN1CCN(Cc2ccccc2F)CC1	MITF inh 66.9 | MITF inh conf inactive | AS interf ctr inactive
O=C(Cc1noc2ccccc12)N1CCN(Cc2nc3ccccc3[nH]2)CC1	MITF inh 77.5 | MITF inh conf inactive | AS interf ctr inactive
Fc1ccc2c(c1)ncn2C1CCN(Cc2nnnn2CCc2ccccc2)CC1	none
CCOc1cc(CN2CCN(c3ccccc3F)CC2)ccc1O	none
Cc1cccc(-n2c(CSc3nc4ccccc4s3)nc3ccccc3c2=O)c1C	none
O=[N+]([O-])c1cccc(CN2CCN(c3ccc(F)cc3)CC2)c1	none
COc1ccc(OCC#CCN2CCNCC2)cc1	MITF inh 59.3 | MITF inh conf inactive | AS interf ctr inactive
O=C(COc1ccccc1)N1CCN(Cc2ccccc2F)CC1	MITF inh 55.1 | MITF inh conf inactive | AS interf ctr inactive
Fc1ccc(CN2CCN(Cc3cccc(Cl)c3)CC2)cc1	MITF inh 68.2 | MITF inh conf inactive | AS interf ctr inactive
COc1ccc(CN2CCN(c3ccccc3F)CC2)cc1OC	MITF inh 52.3 | MITF inh conf inactive | AS interf ctr inactive
O=[N+]([O-])c1ccc(N2CCN(Cc3c(F)cccc3F)CC2)cc1	MITF inh 62.7 | MITF inh conf inactive | AS interf ctr inactive
Cc1cccc(CN2CCN(C(=O)COc3ccc(Cl)cc3)CC2)c1	none
COc1cccc(-n2c(/C=C/c3ccccc3[N+](=O)[O-])nc3ccccc3c2=O)c1	none
O=C(COc1ccc(Br)cc1)N1CCN(Cc2ccccc2)CC1	none
CN1C(=O)CC2(CNC(=O)C2)C1=O (stereo unspecified)	none
COc1ccccc1CN1CCN(C(=O)COc2ccccc2)CC1	none
C=CCN1C(=O)C2(C(C(=O)OCC)=C(C)OC(N)=C2C(=O)OC)c2ccccc21 (stereo unspecified)	none
Cc1cccc(CN2CCN(C(=O)COc3ccccc3)CC2)c1	MITF inh 53.1 | MITF inh conf inactive | AS interf ctr inactive
CCC(CC)N1CCN(Cc2ccc(OC)cc2)CC1	MITF inh 54.2 | MITF inh conf inactive | AS interf ctr inactive
COc1ccc(Br)cc1CN1CCN(C(=O)COc2cccc(C)c2)CC1	MITF inh 57.8 | MITF inh conf inactive | AS interf ctr inactive
Cc1ccccc1CN1CCN(C(=O)COc2ccccc2)CC1	MITF inh 59.7 | MITF inh conf inactive | AS interf ctr inactive
CC(C)N1CCN(Cc2ccccc2[N+](=O)[O-])CC1	MITF inh 62.9 | MITF inh conf inactive | AS interf ctr inactive
CC1(C)C(C(=O)Nc2cccc3ccccc23)C1(C)C	none
CCOc1cc(CN2CCN(C(C)C)CC2)ccc1OC	MITF inh 54.7 | MITF inh conf inactive | AS interf ctr inactive
CCC(C)N1CCN(Cc2cc(OC)c(OC)c(OC)c2)CC1 (stereo unspecified)	MITF inh 75.4 | MITF inh conf inactive | AS interf ctr inactive
CCC(CC)N1CCN(Cc2cccc(F)c2)CC1	MITF inh 73.1 | MITF inh conf inactive | AS interf ctr inactive
COc1ccc(CCNC2C3CC4CC(C3)CC2C4)cc1OC (stereo unspecified)	none
CCOP(=O)(OCC)SCc1ccccc1	MITF inh 53.3 | MITF inh conf inactive | AS interf ctr inactive
CC(C)(C)CC(=O)OCC(=O)Nc1ccc(C#N)c(Cl)c1	none
CC(C)Sc1ccc(CC(=O)N2CCN(Cc3nc4ccccc4n3C)CC2)cc1	MITF inh 54.9 | MITF inh conf inactive | AS interf ctr inactive
COC(=O)C1=C(N)OC(C)=C(C(=O)OC(C)(C)C)C12C(=O)N(C)c1ccccc12 (stereo unspecified)	none
COc1ccc2c([N+](=O)[O-])c(NCc3ccc(Cl)nc3)[nH]c2c1	none
O=C(COc1ccccc1)N1CCN(Cc2cccc(Cl)c2)CC1	none
COc1ccc(CC2NCCc3cc(OC)c(OC)cc32)cc1OC (stereo unspecified)	MITF inh 84.0 | MITF inh conf 100.7 | AS interf DR 3.42 | AS interf ctr inactive
Fc1cccc(CN2CCN(Cc3cccc(F)c3)CC2)c1	MITF inh 67.7 | MITF inh conf inactive | AS interf ctr inactive
CCN1CCN(Cc2cc(OC)c(O)c(OC)c2)CC1	none
COc1ccccc1OCC(=O)N1CCN(Cc2nc3ccccc3[nH]2)CC1	MITF inh 75.2 | MITF inh conf inactive | AS interf ctr inactive
CCc1ccc(CN2CCN(Cc3cccc(Cl)c3)CC2)cc1	MITF inh 63.6 | MITF inh conf inactive | AS interf ctr inactive
COc1ccccc1N1CCN(Cc2ccccc2[N+](=O)[O-])CC1	none
c1ccc(CC(NCc2ccncc2)c2ccccc2)cc1 (stereo unspecified)	none
CCN1CCN(Cc2ccc(OC)cc2)CC1	none
O=C(c1cc(COc2ccc(F)cc2Cl)on1)N1C[C@H]2C[C@@H](C1)c1cccc(=O)n1C2	none
O=C(COc1ccccc1)N1CCN(Cc2cccnc2)CC1	MITF inh 81.5 | MITF inh conf inactive | AS interf ctr inactive
CCOc1cc(CN2CCN(Cc3ccccc3)CC2)ccc1O	MITF inh 55.8 | MITF inh conf inactive | AS interf ctr inactive
CCC(C)N1CCN(Cc2cc(OC)c(O)c(OC)c2)CC1 (stereo unspecified)	MITF inh 67.6 | MITF inh conf inactive | AS interf ctr inactive
